Drawing on PubChem BioAssay (NCI), this text covers growth for 13 compounds.

SMILES strings stand for the structures. About 83,000 compounds went through this panel and 20% of them were active in at least one assay; those are over-represented in the sample as a whole.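 Cell lines were cultured in 96-well plates, exposed to a single compound concentration, and assessed for percent growth 48 hours later.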 Unmarked numbers belong to inactive results. The source made the active and inactive calls. The calls were made as follows: active = growth percent below 10; inactive = the rest.

Some test systems named below: NCI-H23 lung; NCI-H226 lung; NCI-H322M lung; HOP-62 NSCLC; NCI-H460 lung; HOP-92 NSCLC; NCI-H522 lung; A549/ATCC NSCLC; 786-0 renal; COLO 205 colon.
Common to all, as to assay: NCI-60 one-dose screen, 48 h (100 = growth as untreated, 0 = no growth, -100 = all killed)
Settings in all cases: 10 µM unless noted

Turning to `NC(N)=Nc1nc2ccccc2n2c1nc1ccccc12`, the growth with NCI-H23 lung is 36.3%; with NCI-H226 lung, 56.7%; with NCI-H322M lung it was 43.7%; in the test on HOP-62 NSCLC, 40.4%; in the test with NCI-H460 lung, 8.12% (active); in the test on HOP-92 NSCLC it was 56.6%. Also, the growth in the test with NCI-H522 lung is 16.1%; with A549/ATCC NSCLC, 17.7%; with 786-0 renal, 33.5%; with COLO 205 colon, 30.3%.
Regarding `COc1ccc(C(=O)COc2ccc(/C=C3\Oc4ccccc4C3=O)cc2)cc1`, the growth with NCI-H23 lung was 92.9%; in the test with NCI-H226 lung it was 88%; in the test with NCI-H322M lung it was 108%; with HOP-62 NSCLC, 90.8%; in the test with NCI-H460 lung, 102%; with HOP-92 NSCLC, 75.8%. Also, the growth is 63% with NCI-H522 lung, 99% in the test with A549/ATCC NSCLC, 98.1% in the test on 786-0 renal and 99.2% with COLO 205 colon.
Take `CCN(CC)CCCCCCNc1cc(OC)c(Cl)c2cccnc12`: the growth is 76.9% in the test with NCI-H23 lung; 78.7% in the test with NCI-H226 lung; 92.7% with NCI-H322M lung; 69.1% in the test with HOP-62 NSCLC; 83.9% in the test on NCI-H460 lung; 58.8% in the test with HOP-92 NSCLC. Also, the growth with NCI-H522 lung is 81.1%; in the test with A549/ATCC NSCLC, 96.7%; with 786-0 renal, 73.9%; in the test with COLO 205 colon it was 55.1%.
For the compound `COc1cccc(-c2nn(-c3ccccc3)cc2-c2ccnc(NCCCNC(=O)c3ccc(F)cc3)c2)c1`, the growth was 53.1% in the test with NCI-H23 lung; 60.1% in the test with NCI-H226 lung; 80.8% with NCI-H322M lung; 35.6% in the test with HOP-62 NSCLC; 45.8% in the test with NCI-H460 lung; 57.4% with HOP-92 NSCLC. Moreover, the growth in the test on NCI-H522 lung was 51.8%; in the test with A549/ATCC NSCLC, 30.5%; in the test on 786-0 renal it was 38.2%; in the test on COLO 205 colon, 31.7%.
Consider `O=c1c2c3c(sc2n2c(-c4cn(-c5ccccc5)nc4-c4ccc(Cl)cc4)nnc2n1Cc1ccccc1)CCCC3`, for which the growth in the test with NCI-H23 lung was 94.3%; with NCI-H226 lung, 107%; in the test with NCI-H322M lung, 102%; in the test on HOP-62 NSCLC, 94.6%; in the test with NCI-H460 lung, 106%; with HOP-92 NSCLC, 81.8%. The growth is 77.5% in the test with NCI-H522 lung, 105% in the test on A549/ATCC NSCLC, 99.6% in the test on 786-0 renal and 111% in the test with COLO 205 colon.
As for `CN(C)c1ccc(-c2ccc3[nH]c(=O)nc(-c4ccccc4)c3c2)cn1`, the growth in the test on NCI-H23 lung is 62.1%; with NCI-H226 lung it was 66.6%; in the test on NCI-H322M lung, 77.5%; in the test on HOP-62 NSCLC it was 63%; in the test with NCI-H460 lung, 18.3%; with HOP-92 NSCLC, 59.1%. The growth in the test on NCI-H522 lung was 19.2%; in the test on A549/ATCC NSCLC, 58.3%; in the test with 786-0 renal, 44.5%; in the test with COLO 205 colon, 37.1%.
Regarding `COc1cc(/C=C2\C(=O)ON=C2C)cc(OC)c1OC`, the growth is 98.6% with NCI-H23 lung; 100% in the test on NCI-H226 lung; 95.1% in the test on NCI-H322M lung; 97% in the test with HOP-62 NSCLC; 110% with NCI-H460 lung; 87.8% with HOP-92 NSCLC. Besides, the growth is 98.5% with NCI-H522 lung, 96.1% in the test on A549/ATCC NSCLC, 103% in the test with 786-0 renal and 105% in the test on COLO 205 colon.
As to `Cc1nc2ccccc2n1CC1NC(=O)NC1=O` (stereo not given), the growth with NCI-H23 lung was 102%; in the test on NCI-H226 lung it was 98.4%; in the test with NCI-H322M lung, 97.7%; with HOP-62 NSCLC, 93.3%; in the test on NCI-H460 lung, 107%; with HOP-92 NSCLC, 115%. Further, the growth in the test on NCI-H522 lung is 94.9%; with A549/ATCC NSCLC, 98.3%; in the test on 786-0 renal, 101%; in the test with COLO 205 colon, 108%.
In the case of `O=C(N/N=C/C=C/c1ccc([N+](=O)[O-])o1)c1cc2ccccc2cc1O`, the growth in the test with NCI-H23 lung is -54.6% (active); in the test with NCI-H226 lung, -72.3% (active); in the test with NCI-H322M lung, -6.76% (active); with HOP-62 NSCLC, -33.9% (active); with NCI-H460 lung it was -14.3% (active); with HOP-92 NSCLC, -47.5% (active). Moreover, the growth with NCI-H522 lung is -62.9% (active); in the test with A549/ATCC NSCLC, 4.04% (active); in the test with 786-0 renal, -18.4% (active); in the test with COLO 205 colon it was -100% (active).
As for `COc1ccc2c(c1)O/C(=C\c1cccc(OCC(=O)Nc3nc(C)c(C)s3)c1)C2=O`, the growth was 19.4% with NCI-H23 lung; 92.2% in the test on NCI-H226 lung; 103% in the test on NCI-H322M lung; 101% in the test with HOP-62 NSCLC; 88.8% with NCI-H460 lung; -75.4% (active) in the test with HOP-92 NSCLC. Further, the growth with NCI-H522 lung was -73.8% (active); in the test with A549/ATCC NSCLC, 12.4%; with 786-0 renal, 17.7%; with COLO 205 colon, 91.6%.
Turning to `N#CC1=C(NC=O)Oc2c(ccc3ccccc23)C1c1ccccc1` (stereo not given), the growth in the test with NCI-H23 lung is 38.5%; in the test with NCI-H226 lung, 62.6%; with NCI-H322M lung, 75.4%; in the test on HOP-62 NSCLC, 21.1%; in the test on NCI-H460 lung, 19.9%; in the test on HOP-92 NSCLC, 42.6%. In addition, the growth was -2.8% (active) in the test on NCI-H522 lung, 36.3% in the test with A549/ATCC NSCLC, 22% in the test on 786-0 renal and 96.4% in the test on COLO 205 colon.
Consider `N#Cc1c(N)nc2c(C#N)c(NC(=O)c3ccccc3)nn2c1-c1ccccc1`, for which the growth in the test with NCI-H23 lung is 87%; in the test with NCI-H226 lung, 78%; in the test with NCI-H322M lung it was 94.7%; with HOP-62 NSCLC, 90.7%; in the test with NCI-H460 lung, 96.8%; in the test on HOP-92 NSCLC, 82.5%. Moreover, the growth was 86.5% in the test on NCI-H522 lung, 92.6% with A549/ATCC NSCLC, 102% in the test on 786-0 renal and 103% with COLO 205 colon.
As for `O=C1CC(N2C(=O)/C(=C/C(Cl)=C\c3ccc([N+](=O)[O-])cc3)SC2=S)C(=O)N1c1ccc(O)cc1` (stereo not given), the growth in the test on NCI-H23 lung is -41.7% (active); in the test with NCI-H226 lung it was -64% (active); in the test on NCI-H322M lung, 12.2%; in the test on HOP-62 NSCLC it was 5.91% (active); in the test on NCI-H460 lung, 0.922% (active); in the test on HOP-92 NSCLC it was -6.73% (active). The growth is -24.1% (active) in the test with NCI-H522 lung, 15.6% in the test with A549/ATCC NSCLC, -3.2% (active) in the test on 786-0 renal and -42.9% (active) in the test on COLO 205 colon.
